Test results from PubChem BioAssay (NCATS).
Records with an inconclusive call do not appear. Calls of active or inactive are those of the source. Calls come from the whole dose curve; as a rule, active = well fitted cell-killing curve with a large enough effect; inconclusive = small, poorly fitted or top-dose-only effect, or effect the other way; inactive = no such curve, though single readings can be large or run the other way.

Test: Quantitative High-Throughput drug screen in 47 multiple myeloma cell lines against the NCATS MIPE library collection: KMS27_JCRB cell viability assay (AID 1918970); note: nearly all actives have a fitted effect of over 30% in size
Details: KMS27 myeloma cells, CellTiter-Glo ATP viability, 48 h; series mostly up to 45.8 µM; viability (% of DMSO): at the top concentration
Excerpt: PI: Beverly A. Mock Ph.D.
Laboratory of Cancer Biology and Genetics,
Center for Cancer Research, National Cancer Institute,
National Institute of Health, Bethesda, Maryland
Drug resistance and disease progression are common in multiple myeloma (MM) patients, underscoring the need for new therapeutic combinations. […] We hypothesized that effective combinations would reduce MYC expression and enhance p16 activity. […] These preclinical data identify potentially useful drug combinations for evaluation in drug-resistant MM and reveal potential mechanisms of combined drug sensitivity.
Described herein is the primary MIPE qHTS used to cherrypick compounds. Validated compounds were then further tested for potential synergistic activiy.
[1] Peat TJ, Gaikwad SM, Dubois W, Gyabaah-Kessie N, Zhang S, Gorjifard S, Phyo Z, Andres M, Hughitt VK, Simpson RM, Miller MA, Girvin AT, Taylor A, Williams D, D'Antonio N, Zhang Y, Rajagopalan A, Flietner E, Wilson K, Zhang X, Shinn P, Klumpp-Thomas C, McKnight C, Itkin Z, Chen L, Kazandijian D, Zhang J, Michalowski AM, Simmons JK, Keats J, Thomas CJ, Mock BA. Drug combinations identified by high-throughput screening promote cell cycle transition and upregulate Smad pathways in myeloma. […] Epub 2023 Jun 24. PMID: 37356470; PMCID: PMC10408729.
SEQUENCE No. (e.g., 1, 2, 3, etc.); […] (e.g., Cells, Incubation, Reagent, etc.); VALUE and DESCRIPTION.
1; Cells; 5 uL; white, solid bottom 1536-well Greiner assay plate.
2; Compounds; 23 nL; Kalypsis pin tool (Wako USA) equipped with a 1536-well pin head to transfer to the assay plates.
3; Incubation; 48 hours; 37C incubation.
4; Reagent;5uL; CellTiter Glo (Promega).
5; Detector; 425V; Luminescence; Viewlux PerkinElmer.
NOTES (numbers refer to Sequence numbers above)
1. The cell-based screening methods employed in this study were like those previously published. Briefly, the corresponding myeloma cell lines were screened in 1,536-well plates with 500 cells, 5-uL per well for inhibition of cell viability (assessed by measuring ATP levels with CellTiterGlo).
2. NCATS MIPE 4.0 library of approved and investigational drugs were added using the Kalypsis pin tool. Wells treated with DMSO only for 100% viability and media only wells for 0% viability were used as controls.
3. The assay plates were covered and incubated for 48 hours in a 37C, 5% CO2 incubator with controlled humidity.
4. After 48 hours, CellTilter-GloTM luminescent substrate mix (Promega) reagent was added to the assay plate and plates we incubated for 5 min at room temperature.
5. Signal was measured as median relative luminescence units on a ViewLux (PerkinElmer) multiplate reader.
[1] Heske CM, Davis MI, Baumgart JT, Wilson K, Gormally MV, Chen L, Zhang X, Ceribelli M, Duveau DY, Guha R, Ferrer M, Arnaldez FI, Ji J, Tran HL, Zhang Y, Mendoza A, Helman LJ, Thomas CJ. Matrix Screen Identifies Synergistic Combination of PARP Inhibitors and Nicotinamide Phosphoribosyltransferase (NAMPT) Inhibitors in Ewing Sarcoma. Clin Cancer Res. 2017 Dec 1;23(23):7301-7311. doi: 10.1158/1078-0432.CCR-17-1121. Epub 2017 Sep 12. PMID: 28899971; PMCID: PMC6636827.
Potency is the fitted concentration of half-maximal effect.

Row | Compound | Potency | viability (% of DMSO)
1 | O=C(NCc1ccccc1)c1csc(Nc2ccncn2)n1 | 7.43 µM (active) | 
2 | COc1cc(Nc2ncc(F)c(Nc3ccc4c(n3)NC(=O)C(C)(C)O4)n2)cc(OC)c1OC | 11.8 µM (active) | 
3 | O=C(NOCC(O)CO)c1cc(Br)c(F)c(F)c1Nc1ccc(I)cc1F (stereo not given) |  | 131% (inactive)
4 | CO[C@H]1C[C@@H]2CC[C@@H](C)[C@@](O)(O2)C(=O)C(=O)N2CCCC[C@@H]2C(=O)O[C@H]([C@H](C)C[C@@H]2CC[C@H](OCCO)[C@H](OC)C2)CC(=O)[C@H](C)C=C(C)[C@@H](O)[C@@H](OC)C(=O)[C@H](C)C[C@H](C)C=CC=CC=C1C | 4.18 µM (active) | 
5 | c1cc(-c2sc(-c3ccncc3)c(-c3ccncc3)c2-c2ccncc2)ccn1 | 3.32 µM (active) | 
6 | CC1(C)CCC(CN2CCN(c3ccc(C(=O)NS(=O)(=O)c4ccc(NCC5CCOCC5)c([N+](=O)[O-])c4)c(Oc4cnc5[nH]ccc5c4)c3)CC2)=C(c2ccc(Cl)cc2)C1 | 0.118 µM (active) | 
7 | O=c1ccn([C@@H]2O[C@H](CO)[C@H](O)[C@H]2O)c(=O)[nH]1 |  | 126% (inactive)
8 | O=C(NC1CCOCC1)c1ccc(-c2cc(-c3cn[nH]c3-c3ccccn3)ccn2)cc1 |  | 140% (inactive)
9 | COc1ccc2cccc(CCNC(C)=O)c2c1 |  | 110% (inactive)
10 | COc1ccc(C2CC(c3ccccc3)=NN2c2ccc(S(N)(=O)=O)cc2)cc1 (stereo not given) | 8.33 µM (active) | 
11 | CC#CCn1c(N2CCC[C@@H](N)C2)nc2c1c(=O)n(Cc1nc(C)c3ccccc3n1)c(=O)n2C |  | 122% (inactive)
12 | CO[C@@H](C(=O)N1Cc2[nH]nc(NC(=O)c3ccc(N4CCN(C)CC4)cc3)c2C1)c1ccccc1 | 23.5 µM (active) | 
13 | CN1CCN(CCOc2cc(OC3CCOCC3)c3c(Nc4c(Cl)ccc5c4OCO5)ncnc3c2)CC1 | 16.6 µM (active) | 
14 | O=c1c(-c2ccc(O)cc2)coc2cc(O)ccc12 |  | 113% (inactive)
15 | N#CC(=C(N)Sc1ccccc1N)C(C#N)=C(N)Sc1ccccc1N | 18.7 µM (active) | 
16 | CCNc1cc(NC2CCC(O)CC2)nc(Nc2ccc3c(ccn3Cc3ccccc3)c2)n1 (stereo not given) | 16.6 µM (active) | 
17 | CC[C@@H]1C=C(C)C[C@H](C)C[C@H](OC)[C@H]2O[C@@](O)(C(=O)C(=O)N3CCCC[C@@H]3C(=O)O[C@H](C(C)=C[C@@H]3CC[C@H](Cl)[C@H](OC)C3)[C@H](C)[C@@H](O)CC1=O)[C@H](C)C[C@H]2OC | 8.33 µM (active) | 
18 | COc1ccc2c(Oc3ccc(NC(=O)c4c(C)n(CC(C)(C)O)n(-c5ccccc5)c4=O)cc3F)ccnc2c1 | 20.9 µM (active) | 
19 | O=c1cc(CN2CCOCC2)occ1OCCCCCSc1ccnc2cc(C(F)(F)F)ccc12 | 20.9 µM (active) | 
20 | O=C1NC(=O)C(=Cc2ccc3nccnc3c2)S1 | 2.29 µM (active) | 

Row | Compound | Potency | viability (% of DMSO)
21 | Cc1nc(N)sc1-c1ccnc(Nc2ccc(N3CCOCC3)cc2)n1 | 6.62 µM (active) | 
22 | Cc1c(O)cccc1C(=O)N[C@@H](CSc1ccccc1)[C@H](O)CN1C[C@H]2CCCC[C@@H]2C[C@@H]1C(=O)NC(C)(C)C | 16.6 µM (active) | 
23 | O=C(CCCCCCC(=O)Nc1ccccc1)NO | 3.72 µM (active) | 
24 | CC=CC[C@@H](C)C(=O)[C@H]1C(=O)N[C@@H](C(C)C)C(=O)N(C)CC(=O)N(C)[C@@H](CC(C)C)C(=O)N[C@@H](C(C)C)C(=O)N(C)[C@@H](CC(C)C)C(=O)N[C@@H](C)C(=O)N[C@H](C)C(=O)N(C)[C@@H](CC(C)C)C(=O)N(C)[C@@H](CC(C)C)C(=O)N(C)[C@@H](C(C)C)C(=O)N1C | 4.69 µM (active) | 
25 | CN1[C@@H]2CCC[C@@H]1CC(NC(=O)c1nn(C)c3ccccc13)C2 (stereo not given in full) |  | 103% (inactive)
26 | Cc1ccn(-c2ccc(-c3ncco3)cc2)c(=O)c1-c1ccc2nc(N)ncc2c1 |  | 95.1% (inactive)
27 | N#C[C@H]1C[C@H]2C[C@@H]2N1C(=O)[C@@H](N)C12CC3CC(CC(O)(C3)C1)C2 |  | 122% (inactive)
28 | C[C@H]1[C@H](NC(=O)C(=NOC(C)(C)C(=O)O)c2csc(N)n2)C(=O)N1S(=O)(=O)O |  | 122% (inactive)
29 | Clc1ccc(CCC(Cn2ccnc2)Sc2c(Cl)cccc2Cl)cc1 (stereo not given) | 18.7 µM (active) | 
30 | CCOC(=O)C1=C(N)Oc2ccc(Br)cc2C1C(C#N)C(=O)OCC (stereo not given) | 18.7 µM (active) | 
31 | O=C(Nc1c(Cl)cncc1Cl)c1ccc(OC(F)F)c(OCC2CC2)c1 |  | 138% (inactive)
32 | CCOC(CN1C(=O)[C@](CC(=O)Nc2ccc(C)cc2)(NC(=O)Nc2ccc(C)cc2)c2ccccc21)OCC | 26.4 µM (active) | 
33 | CCOC1OC(=O)C[C@H]1NC(=O)[C@@H]1CCCN1C(=O)[C@@H](NC(=O)c1ccc(N)c(Cl)c1)C(C)(C)C (stereo not given in full) | 5.26 µM (active) | 
34 | O=c1c(-c2ccc(O)cc2)coc2cc(OC3O[C@H](CO)[C@H](O)[C@H](O)[C@H]3O)cc(O)c12 (stereo not given in full) |  | 131% (inactive)
35 | Cc1ccc(F)c(NC(=O)Nc2ccc(-c3cccc4[nH]nc(N)c34)cc2)c1 | 10.5 µM (active) | 
36 | CC1(C)S[C@H]2[C@H](NC(=O)[C@@H](N)c3ccc(O)cc3)C(=O)N2[C@@H]1C(=O)O | 0.935 µM (active) | 
37 | C[C@]12CCC3c4ccc(O)cc4CCC3C1CCC2=O (stereo not given in full) |  | 125% (inactive)
38 | c1ccc2c(Cc3c[nH]c4ccccc34)c[nH]c2c1 | 7.43 µM (active) | 
39 | O=C1c2ccccc2-[n+]2ccc3c([nH]c4ccccc43)c21 | 2.64 µM (active) | 
40 | CCn1cc(C(=O)O)c(=O)c2ccc(C)nc21 |  | 115% (inactive)
